Measurements from article PMC7819943, “Rice protein-binding microarrays: a tool to detect cis-acting elements near promoter regions in rice”.
In all, about 35,000 sequences were measured (“fluorescence intensity (a.u.)”: median about 10,000, highest 2% from about 52,000 on). The entries come from a sample that favours the highest values as a whole.

Molecular target: T1, OsWOX13 (Oryza sativa, UniProt Q5QMM3 1-267)
T1 sequence: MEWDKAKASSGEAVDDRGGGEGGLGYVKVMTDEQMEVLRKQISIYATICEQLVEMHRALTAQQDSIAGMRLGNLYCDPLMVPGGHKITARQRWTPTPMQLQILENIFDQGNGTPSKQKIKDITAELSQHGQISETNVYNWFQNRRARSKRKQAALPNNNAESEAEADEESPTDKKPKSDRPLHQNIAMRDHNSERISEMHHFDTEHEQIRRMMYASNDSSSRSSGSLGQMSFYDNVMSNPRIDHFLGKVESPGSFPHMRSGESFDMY
Assay: protein-binding microarray (RPBM); PBS, 2% BSA, 51.3 ng/ul salmon testes DNA, 50 uM zinc acetate, 200 nM TF, 25 C, 1 h; high values mean tight binding
Settings: protein: recombinant; tags: N-terminal polyhistidine and DsRed monomer fusion (pET32a); label: CyDye5-dUTP incorporated in the synthesized complementary strand; 3' TTTTT single-stranded linker to array surface; dsDNA, one strand shown
In short: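 Per-feature fluorescence intensity (arbitrary units), read on an Axon 4000B scanner, is the binding signal. Transcription factors carrying an N-terminal polyhistidine tag and DsRed fusion were expressed in E. coli BL21-CodonPlus and purified on Ni–NTA. A custom Agilent array, made double-stranded by primer extension with Cy5-dUTP and blocked with 2% BSA, was incubated with 200 nM protein in PBS, 2% BSA, salmon testes DNA and 50 µM zinc acetate at 25 °C for 1 h and then washed.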

Sequence	binding signal
CGTAAACATCTGATGAGTACCTCACATGTTGAACATCTCCCGGAGTCACCTAGTGCAG	3900 fluorescence intensity (a.u.)
AGTGTGATTGATGCACAAACAAACAGCTCAAGTTGAGGCCCGGAGTCACCTAGTGCAG	55400 fluorescence intensity (a.u.)
CGAGATAAATCACGGTAATCACAGCAACAGCAACAGCAACCGGAGTCACCTAGTGCAG	10400 fluorescence intensity (a.u.)
CTCCTAATTTAGTCACTTATGGAGCTCTGATAGCTGGATGCGGAGTCACCTAGTGCAG	14200 fluorescence intensity (a.u.)
TGACCTAATTAATTATTTAACTAATAATAATTAGTGATTACGGAGTCACCTAGTGCAG	44500 fluorescence intensity (a.u.)
GGATAATGATTTGACATTGATTGCGGTCTCGTTATTTTCTCGGAGTCACCTAGTGCAG	59500 fluorescence intensity (a.u.)
TCTGATTGAACGAGTTTACAGATTGAGAAAGCACGCGTCACGGAGTCACCTAGTGCAG	53800 fluorescence intensity (a.u.)
CGTGATTAGAATCCATCTCCGACCGACCGCACATACAAAGCGGAGTCACCTAGTGCAG	43300 fluorescence intensity (a.u.)
GAAACATGTTGAGATTGATTTACATTTTGTGCGCGAGAAGCGGAGTCACCTAGTGCAG	18000 fluorescence intensity (a.u.)
CTTGTCTTATTTGATTGTTGCATTTACATTTATGCAATTTCGGAGTCACCTAGTGCAG	9350 fluorescence intensity (a.u.)
GTAGGAACACTAATTAATCACTCATTGATATGTGTAATCCCGGAGTCACCTAGTGCAG	14700 fluorescence intensity (a.u.)
GTATGTGATTTTCTTTAATTAGAGTTCTTGCCTAAGGTTGCGGAGTCACCTAGTGCAG	38300 fluorescence intensity (a.u.)
ATACCTTATTGAAATATGATTGTTCGACTGGTTACTGAATCGGAGTCACCTAGTGCAG	19500 fluorescence intensity (a.u.)
GACGCGTCGGTGCTGATTGACTCGACGGCCGGCAACGTGGCGGAGTCACCTAGTGCAG	22800 fluorescence intensity (a.u.)
AAGAGTTTAAATTTTAAAATGATTTTATAAGTGGTTAACCCGGAGTCACCTAGTGCAG	7500 fluorescence intensity (a.u.)
GAGAGAGAGATCAGCACATGATTGATTAAATATTAGCTTACGGAGTCACCTAGTGCAG	19100 fluorescence intensity (a.u.)
AATAATTTTCTTTTGTCACACTGTTTCTTCTCTAATCTATCGGAGTCACCTAGTGCAG	5890 fluorescence intensity (a.u.)
TATAATTTAAATTTAACTAAATTAATGGTATTACAGATGTCGGAGTCACCTAGTGCAG	58500 fluorescence intensity (a.u.)
CTTACCTGCTTTAATTTATGCATAATGTTGCTTCATAAACCGGAGTCACCTAGTGCAG	6090 fluorescence intensity (a.u.)
CACCAATCACATTAATATGATAATTCATTCACCTACCTCGCGGAGTCACCTAGTGCAG	39700 fluorescence intensity (a.u.)
GTTAACGACCAAAATTGGTAGCATCGACACCTCCCTGGGCCGGAGTCACCTAGTGCAG	4240 fluorescence intensity (a.u.)
TTTAGATTGCTAAACACACATGTATATATAAGTTTTATTTCGGAGTCACCTAGTGCAG	5900 fluorescence intensity (a.u.)
ACAATTAACTAATAATAATTAGTGATTACTTATCTTGATTCGGAGTCACCTAGTGCAG	45300 fluorescence intensity (a.u.)
